{"source": "the supplement of paper PMC10338343", "note": "± gives the standard deviation.", "data": [{"tested_on": "MILI (PIWIL2) piRISC loaded with L1MC piRNA (26 nt)", "assay": "pre-steady-state target cleavage rate (min^-1); guide: L1MC piRNA 5'p-UAACUAAAUACUAUGCAAGCUGUAGG; MIWI and MILI are mouse PIWI proteins and EfPiwi is from a freshwater sponge; tags in brackets are library labels; higher = faster piRNA-guided slicing of the target", "details": "auxiliary factor: 500 nM mouse GTSF1", "method_in_brief": "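Sequencing of uncleaved targets, normalised to depth and to weakly complementary targets, was the readout of this Cleave-'n-Seq assay. A transcribed, DNA-blocked target RNA library (0.1 nM) was mixed with 1 nM active affinity-purified piRISC carrying one synthetic guide, with or without 500 nM GTSF1 partner protein, in HEPES–potassium acetate buffer at 33 °C for 0–8 or 0–960 min. Three trials were pooled, k3 was capped at 0.0001 min^-1, and a burst-and-steady-state fit gave the pre-steady-state cleavage rate.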", "values": [{"sequence": "UCCUGGAACAGCUUGCUUAGUAUUUAGAAA", "pre-steady-state target cleavage rate": "0.142 ± 0.029"}, {"sequence": "UCCUCCUACAGCUUGCAUACUAUUUUCAAA", "pre-steady-state target cleavage rate": "0.0677 ± 0.018"}, {"sequence": "UCCUGGAUCAGCUUGCAUAGUAAAUACAAA", "pre-steady-state target cleavage rate": "0.0497 ± 0.016"}, {"sequence": "UCCUGGAUGUCGAUGCAUAGUUUUUAGUAA", "pre-steady-state target cleavage rate": "0.0058 ± 0.0029"}, {"sequence": "UCCUGGAUGUCGAACGUAAGUAAUUAGAUA", "pre-steady-state target cleavage rate": "< 0.0001"}, {"sequence": "UCCUCCUACAGCUUCGAUAGUAUUUACAAA", "pre-steady-state target cleavage rate": "0.0556 ± 0.016"}, {"sequence": "UCCUGGAACAGCUUGCAUACUAUUUACUUA", "pre-steady-state target cleavage rate": "0.0611 ± 0.015"}, {"sequence": "UCCUGGAUGAGCAACCAUAGUAUUUAGUUA", "pre-steady-state target cleavage rate": "0.0437 ± 0.011"}, {"sequence": "UCCUGGUACAGCUAGCAUAGUAUUUUCAAA", "pre-steady-state target cleavage rate": "0.0662 ± 0.02"}, {"sequence": "UCCUGGAUCACCUUGCAUAGUAUUUUGUUA", "pre-steady-state target cleavage rate": "0.11 ± 0.027"}, {"sequence": "UCCUGGAUGUCGAACGUUAGUUUUUAGAUA", "pre-steady-state target cleavage rate": "< 0.0001"}, {"sequence": "UCCUGCUACAGCUUCCAUAGUUUUUAGUUA", "pre-steady-state target cleavage rate": "0.0226 ± 0.01"}, {"sequence": "UCCUGGAUCAGCUUGCAUAGAUAUUAGUUA", "pre-steady-state target cleavage rate": "0.00566 ± 0.0036"}, {"sequence": "UCCUCCUACACGAUGCAUAGUAUUUUCAAA", "pre-steady-state target cleavage rate": "0.0649 ± 0.017"}, {"sequence": "UCCUGGAACAGCUUGCAUAGUAAUUACAAA", "pre-steady-state target cleavage rate": "0.0522 ± 0.019"}, {"sequence": "UCCUGGAUGUCGAUCAUAGUAUUUAGUUA", "pre-steady-state target cleavage rate": "0.017 ± 0.006"}, {"sequence": "UCCUGGAACACCUUGCAUAGUAUUUAGAAA", "pre-steady-state target cleavage rate": "0.146 ± 0.031"}, {"sequence": "UCCUGGAUCAGCUUGCAUAGUAAAAAGUUA", "pre-steady-state target cleavage rate": "0.102 ± 0.019"}, {"sequence": "UCCUGGAUGAGCUUGCAUAGUAAAUAGUAA", "pre-steady-state target cleavage rate": "0.0816 ± 0.026"}, {"sequence": "UCCUGGAUGUCCAUGCAUAGUAUUUAGAUA", "pre-steady-state target cleavage rate": "0.0163 ± 0.0062"}, {"sequence": "UCCUGGAUCACCUUGCAUAGUAUUUAGAAA", "pre-steady-state target cleavage rate": "0.22 ± 0.051"}, {"sequence": "UCCUGCUACAGGAUGCAUAGUAUUUACAAA", "pre-steady-state target cleavage rate": "0.0053 ± 0.0037"}, {"sequence": "UCCUGGAUCAGCUUGCAUAGUAUUUCAGUUA", "pre-steady-state target cleavage rate": "0.162 ± 0.028"}, {"sequence": "UCCUGGAUGUCCUUGCUUAGUAUUAAGUUA", "pre-steady-state target cleavage rate": "0.0115 ± 0.0047"}, {"sequence": "UCCUGGAUGUCCAUGCAUACUAUUUAGUUA", "pre-steady-state target cleavage rate": "0.0122 ± 0.0052"}, {"sequence": "UCCUGGAUGUGGUUGCAUAGUAUUUACUUA", "pre-steady-state target cleavage rate": "0.00985 ± 0.0096"}, {"sequence": "UCCUCCUACAGCUUGCAUAGUUUUUACAAA", "pre-steady-state target cleavage rate": "0.0506 ± 0.013"}, {"sequence": "UCCUGGAUCAGCUUGCAUAGUAUAAUGUAA", "pre-steady-state target cleavage rate": "0.0214 ± 0.0079"}, {"sequence": "UCCUGGAUGUCGAAGCAUAGUAUUCAGUUA", "pre-steady-state target cleavage rate": "0.00908 ± 0.0042"}, {"sequence": "UCCUGCUACUCCUUGCAUAGUAUUUUCAAA", "pre-steady-state target cleavage rate": "0.0369 ± 0.013"}, {"sequence": "UCCUGGAACAGCUUGCAUAGAAUAUAGUUA", "pre-steady-state target cleavage rate": "0.0426 ± 0.011"}, {"sequence": "UCCUGGAACAGCAUGCAUAGUAUUUACAAA", "pre-steady-state target cleavage rate": "0.182 ± 0.035"}, {"sequence": "UCCUGGAUGUCGAACGUUGAGUAUUUAGUUA", "pre-steady-state target cleavage rate": "< 0.0001"}, {"sequence": "UCCUGGAUGUCGAACCAUAGUUUUUUGUUA", "pre-steady-state target cleavage rate": "< 0.0001"}, {"sequence": "UCCUGGAACUCCUUGCAUAGUAUUUACAAA", "pre-steady-state target cleavage rate": "0.241 ± 0.061"}, {"sequence": "UCCUGCUACAGCUACCAUAGUAUUUAGAAA", "pre-steady-state target cleavage rate": "0.0677 ± 0.021"}]}]}
